MITF inh: MITF inhibitors, primary screen, biochemical, AlphaScreen, human | Microphthalmia-associated transcription factor (Homo sapiens), O75030 | AlphaScreen MITF homodimerization, bead proximity signal | inhibition, % at 2.6 µM | actives 0.91% (n = 650,000); in the data active means inhibition above about 50%;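 further: 0% = vehicle wells with protein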
FBW7 act: FBW7 E3 ligase activators, primary screen, biochemical, AlphaScreen, human; F-box/WD repeat-containing protein 7 (Homo sapiens), Q969H0; AlphaScreen FBW7–phospho-cyclin E peptide binding, activator screen; normalized activity (activation), % at 26.1 µM; actives 0.13% (n = 650,000); in the data active means normalized activity above about 1.9%;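 further: purified mutant Fbw7 with reduced substrate affinity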
GPR151 activ: activators of human GPR151, primary screen, cell-based, PathHunter beta-arrestin, luminescence. G-protein coupled receptor 151 (Homo sapiens), Q8TDV0. PathHunter beta-arrestin GPR151 cells. activation, % at 11.2 µM. actives 1% (n = 650,000); in the data active means activation above about 4.9%;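 further: 0% = median of compound wells and 100% = cells with positive control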
TEAD-YAP block: TEAD-YAP interaction inhibition, primary screen, TEAD-YAP interaction inhibitor project, luminescence, HEK-TIYL cells; TEAD-Gal4/YAP UAS-luciferase luminescence; inhibition, % at 9.12 µM; actives 1.4% (n = 640,000); in the data active means inhibition above about 32%;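 further: 0% = median of test compound wells and 100% = reference inhibitor wells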
GPR151 confirm: GPR151 activators, triplicate retest, confirmation, cell-based, PathHunter beta-arrestin, luminescence. activation, % at 11.2 µM. 6,700 tested, under 10 active. GPR151 PathHunter beta-arrestin cells, 90 min; % of EA-reagent control over plate median. AID 1508609, 2020. shares compounds with GPR151 activ;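 active means mean percent activation across replicates above the confirmation screen cutoff of 4.91%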
GPR119 ag: GPR119 activators in beta-arrestin cells, counter-screen for GPR151 activator project, cell-based, PathHunter beta-arrestin, luminescence, triplicate; shares compounds with GPR151 activ; 90 min; 0 = compound-well median, 100 = enzyme-acceptor control; activation, % at 11.2 µM; actives 0.3% (n = 6,700); AID 1508611, 2020;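 active means mean percent activation in the counterscreen above 29.09%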;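 further: counterscreen on off-target GPR119 to flag nonselective hits from the GPR151 activator screen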
Target sequence (Q8TDV5 whole entry, looked up): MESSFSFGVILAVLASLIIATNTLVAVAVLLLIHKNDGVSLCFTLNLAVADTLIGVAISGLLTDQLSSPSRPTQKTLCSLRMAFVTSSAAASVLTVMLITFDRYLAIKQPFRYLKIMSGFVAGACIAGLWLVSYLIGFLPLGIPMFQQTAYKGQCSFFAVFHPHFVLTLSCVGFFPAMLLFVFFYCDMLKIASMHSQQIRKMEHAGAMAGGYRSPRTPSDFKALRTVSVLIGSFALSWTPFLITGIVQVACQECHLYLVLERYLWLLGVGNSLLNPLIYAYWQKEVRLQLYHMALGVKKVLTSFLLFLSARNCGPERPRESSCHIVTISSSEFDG
Starred values were filed as active, the others as inactive. Rows were chosen to be rich in hits. Some 3.5% of all compounds tested hit in one or more screens of this group.

Screening Cn1c(=O)c(C(=O)Nc2ccc(Cl)c(Cl)c2)c(O)c2ccccc21 returned MITF inh -2, FBW7 act 0, GPR151 activ 1 and TEAD-YAP block 12.
COc1ccc(/C=C2/SC(=Nc3ccccc3)NC2=O)cc1OC was read as MITF inh 7, FBW7 act 0, GPR151 activ 1 and TEAD-YAP block 1.
Screening O=C(NCCC1CCCCN1S(=O)(=O)c1ccccc1)Nc1ccc(Cl)cc1 (centres undefined) returned MITF inh 8, FBW7 act 0, GPR151 activ 8.1*, TEAD-YAP block 6, GPR151 confirm -1 and GPR119 ag -11.
For CCOC(=O)c1sc2nc3c(c(-c4ccco4)c2c1N)CCCC3 the results were MITF inh 1, FBW7 act 1, GPR151 activ 0 and TEAD-YAP block 8.
`COc1ccc(/C=C/c2cccc[n+]2C)c(OC)c1` gave MITF inh 25, FBW7 act 0, GPR151 activ 0 and TEAD-YAP block 15.
Screening CC(=O)Nc1cccc(NC(=O)COc2cccc3ccc(N4CCCC4)nc23)c1 returned MITF inh 19, FBW7 act 0, GPR151 activ 5.3*, TEAD-YAP block 31, GPR151 confirm 0 and GPR119 ag 7.
For Cc1ccc(CNC(=O)C2CCN(Cc3ccc(F)cc3)CC2)cc1 the results were MITF inh 37, FBW7 act 0, GPR151 activ 0 and TEAD-YAP block 3.
For O=C(O)CCC(=O)Nc1ccc(-c2nc3cc4ccccc4cc3[nH]2)cc1 the results were MITF inh -2, FBW7 act 0, GPR151 activ 0 and TEAD-YAP block -33.
`O=C1N[C@@H](Cc2ccc(Cl)cc2)C(=O)N2CCN(Cc3ccccc3)C[C@H]12` gave MITF inh -1, FBW7 act 0, GPR151 activ 2 and TEAD-YAP block 7.
c1cc(CN2CCc3nnc(C4CCCO4)n3CC2)co1 (centres undefined) was read as MITF inh 2, FBW7 act 0, GPR151 activ 1 and TEAD-YAP block 6.
`CCOC(=O)c1sc(N/C(=C/C(=O)c2ccccc2)C(=O)O)cc1C` gave MITF inh -4, FBW7 act 0, GPR151 activ 9.0*, TEAD-YAP block -5, GPR151 confirm 0 and GPR119 ag 3.
For CC(C)C(=O)c1ccc(OCCOc2ccc(C(=O)C(C)C)cc2)cc1 the results were MITF inh 6, FBW7 act 0, GPR151 activ 0 and TEAD-YAP block 2.
For CC(C)CC1NC(=O)N(CC(=O)Nc2cccc(I)c2)C1=O (centres undefined) the results were MITF inh -4, FBW7 act 0, GPR151 activ 8.8*, TEAD-YAP block 0, GPR151 confirm 1 and GPR119 ag 5.
CCC(CC)CN1CCc2nnc(CCNC(=O)COc3ccccc3)n2CC1 was read as MITF inh 15, FBW7 act 1, GPR151 activ 5.1*, TEAD-YAP block 3, GPR151 confirm 1 and GPR119 ag 7.
For O=c1cc(-c2ccc(O)cc2)oc2cc(O[C@@H]3O[C@H](CO)[C@@H](O)[C@H](O)[C@H]3O[C@@H]3OC[C@](O)(CO)[C@H]3O)cc(O)c12 the results were MITF inh 19, FBW7 act 0, GPR151 activ 8.2*, TEAD-YAP block 11, GPR151 confirm 0 and GPR119 ag 9.
`CCOC(=O)c1c(NC(=O)C(C)Sc2nnc(CNC(=O)c3ccco3)n2-c2ccccc2OC)sc2c1CCCC2` (centres undefined) gave MITF inh 0, FBW7 act 0, GPR151 activ 0 and TEAD-YAP block 5.
`O=C(NCc1ccco1)/C(=C/c1ccc(Cl)cc1)NC(=O)c1ccco1` gave MITF inh 1, FBW7 act 0, GPR151 activ 5.7*, TEAD-YAP block -2, GPR151 confirm 0 and GPR119 ag 3.
For COc1ccccc1N1CCN(C2CCCN(S(=O)(=O)c3ccc(C)cc3)C2)CC1 (centres undefined) the results were MITF inh -6, FBW7 act 0, GPR151 activ 1 and TEAD-YAP block 1.

Compound activity: PubChem, The Scripps Research Institute Molecular Screening Center
